Measurements: PubChem BioAssay AID777 (Sanford-Burnham Center for Chemical Genomics, 2007)
Out of some 96,000 compounds screened, about 19,000 (20%) were called active.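 The calls were made as follows: active = blocking of liver enzyme CYP2C9 beyond about 50% at 5 µM (limit read from the data); inactive = the rest.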 Only a sample is shown.

target: Cytochrome P450 2C9 (Homo sapiens) (UniProt P11712); assay: blockers of cytochrome P450 2C9 activity – biochemical, luminescence, ADME assay, primary screen (AID 777); conditions: CYP2C9 Supersomes, luciferin-H conversion, at 5 µM, active compounds read high
Sequence (P11712 whole entry, looked up): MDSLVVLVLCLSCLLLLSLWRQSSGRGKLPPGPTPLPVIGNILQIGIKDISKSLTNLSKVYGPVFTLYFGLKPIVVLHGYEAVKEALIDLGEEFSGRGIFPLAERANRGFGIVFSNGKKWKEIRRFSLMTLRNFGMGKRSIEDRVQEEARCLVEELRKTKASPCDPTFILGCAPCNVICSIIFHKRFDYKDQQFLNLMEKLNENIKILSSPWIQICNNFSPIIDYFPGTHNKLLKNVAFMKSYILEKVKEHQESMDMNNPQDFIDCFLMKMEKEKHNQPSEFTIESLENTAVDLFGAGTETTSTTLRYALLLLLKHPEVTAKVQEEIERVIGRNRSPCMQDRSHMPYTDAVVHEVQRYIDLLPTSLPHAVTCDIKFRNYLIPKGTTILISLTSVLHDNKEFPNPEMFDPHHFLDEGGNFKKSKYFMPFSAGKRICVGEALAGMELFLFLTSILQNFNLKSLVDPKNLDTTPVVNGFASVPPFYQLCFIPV

inhibition, active:
c1ccc2c(CSCc3nc4ccccc4[nH]3)cccc2c1 85.1%, O=C(CN1CCN(c2ccccc2F)CC1)c1ccc2c(c1)OCO2 74.2%, COC(=O)c1ccc(OC(=O)c2nn(C)cc2Cl)c(OC)c1 58.9%, CC(C)c1cc(C(N)=O)c(NC(=O)c2cccc(COc3ccc(Br)cc3)c2)s1 56.1%, FC(F)(F)c1cnc(Oc2ccccc2-c2nnc(-c3ccc(Cl)cc3)o2)c(Cl)c1 81.1%, CCOc1ccccc1Oc1cn[nH]c1-c1ccc(OC)cc1O 98.2%, Cc1ccc(NC(=S)N/N=C2/CCCc3c(C)cc(C)cc32)cc1 59.7%, Cc1cccc(NC(=O)C(C)N2C(=O)C3C4CC(C(Br)C4Br)C3C2=O)c1 (stereo not given) 51.6%, CCCOC(=O)c1[nH]c2c(c1C)C(=O)CC(c1cccs1)C2 (stereo not given) 72.3%, CCOC(=O)CSC1=C(C#N)C(c2ccco2)C(C(=O)OCc2ccccc2)=C(C)N1 (stereo not given) 95.5%, O=C(CSCc1ccc([N+](=O)[O-])cc1)Nc1cccc(C(=O)Nc2ccccc2C(=O)O)c1 93.9%

inhibition, inactive:
COc1ccccc1C(=O)N1CCNC(=O)C1CC(=O)Nc1ccc(Cl)cc1 (stereo not given) 27.9%, COc1ccc(CCNc2ncnc3nc[nH]c23)cc1OC 8.9%, COc1cc(OC)cc(-c2nc3nc(C)c(CCC(=O)NCc4ccco4)c(C)n3n2)c1 15.8%, COc1ccc(-n2c(SCC(=O)Nc3sc4c(c3C#N)CCCC4)nnc2-c2ccc(O)cc2)cc1 33.9%, CCOC(=O)c1cc(-c2ccc(Cl)s2)nc2c1c(C)nn2C 32.3%, CCCc1ccc(-c2csc(NC(=O)Cc3cccs3)n2)cc1 42.2%, Cn1nnnc1SCC(=O)N1CCN(Cc2ccccc2)CC1 1.6%, O=c1nc2s/c(=C\c3ccco3)c(=O)n2nc1Cc1ccccc1 -5.6%, O=C1NC(c2ccncc2)Nc2sc3c(c21)CCCC3 (stereo not given) 49.1%, FC(F)(F)COc1nc(N2CCCCC2)nc(N2CCNCC2)n1 -4.2%, O=C(Nc1ccc(Cl)cc1)c1ccsn1 -4.3%, O=C(CN1CCOCC1)Nc1c2c(nc3c1CCC3)CCC2 -11.6%, CCSC1=C(C#N)C(=O)n2c1cc1c2CCCC1 -14.3%, O=C(Oc1ccccc1)Oc1ccc2c(c1)oc(=O)c1ccccc12 -55.2%, COc1cc(C(=S)N2CCOCC2)cc(OC)c1OC(=O)c1cc([N+](=O)[O-])c(C)c([N+](=O)[O-])c1 5.7%, C=C(C)C(=O)Nc1cccc(C(C)=O)c1 1.4%, COC(=O)C1=CN(C)C=C(C(=O)OC)C1c1ccc(Cl)cc1Cl 28%, CC1CCN(c2nc3c(c(=O)[nH]c(=O)n3C)n2CCCc2ccccc2)CC1 40.9%, Cn1c(=O)c2c(SCC(=O)N3CCOCC3)nc(C3CC3)nc2n(C)c1=O 8.1%, COc1ccc(N=Cc2c(O)[nH]c3ccccc23)cc1OC 2.9%, CCOC(=O)c1c(NC(=O)/C=C/c2ccco2)sc(C)c1C -4%, CCOC(=O)c1c(-n2cnnn2)sc(C)c1C 10.3%, O=C(c1cccs1)N1CCN(C(=O)N2CCOCC2)CC1 -2%, CN(c1ccc(C(=O)NCCC2=CCCCC2)cc1)S(C)(=O)=O -11.3%, O=C(NCc1ccccn1)c1cc(-c2ccccc2Cl)on1 -163%, Cc1ccc(OCc2nnc(NC(=O)OCC(C)C)s2)cc1 20.2%, Cc1ccc(S(=O)(=O)c2c(N)n(C)c3nc4ccccc4nc23)cc1 14.2%, Cc1ccc(S(=O)(=O)NCC(=O)N2CCN(c3ccccn3)CC2)cc1 5.3%, CCOC(=O)N1CCN(C(=O)CNC(=O)Cc2ccc(Cl)cc2)CC1 10.1%, COc1ccc(-c2c3c(=O)n(C)c(=O)n(C)c3cn2-c2cccc(OC)c2)cc1 4.2%, CC(=O)Nc1ccc(C(=O)CSc2nnc(Cc3ccccc3)o2)cc1 33.3%, CCOC(=O)C1CCCN(Cc2nc(N)nc(Nc3ccc(C)cc3)n2)C1 (stereo not given) 13.1%, Cc1cc(N2CCN(Cc3ccc4c(c3)OCO4)CC2)n2ncnc2n1 -3.2%, Cc1ccc(/C=N/NC(=O)c2sccc2OCc2ccc(F)cc2)cc1 17.4%, Cc1nnc(SCC(=O)NCCOc2ccc(Cl)cc2)n1-c1ccccc1 37.2%, CC(=O)C1C(c2ccc(Cl)cc2)NC(=O)NC1(O)C(F)(F)F (stereo not given) -9.5%, O=C(Nc1ccccc1)N(Cc1cccnc1)Cc1ccco1 35.5%, CC1Cc2ccccc2N1C(=O)Cn1cnc2ccccc2c1=O (stereo not given) 34.6%, CC(C)(C)NC(=O)CN(Cc1cccs1)C(=O)CNS(=O)(=O)c1ccccc1 26.8%, O=C(O)C1CCN(C(=O)OCc2ccccc2)CC1 5.6%, CCc1nc(C)cn1S(=O)(=O)c1cc(OC)c(C)cc1C 7.6%, CCN1CCCC1CNC(=O)c1cc2c(=O)n(C)c3ccccc3c2n1C (stereo not given) 8.3%, C=CCn1c(SCC(=O)/C(C#N)=C(\C)N)nc2sc(C)c(C)c2c1=O 38.5%, O=C(Oc1ccc2c(c1)CCC2)N1CCOCC1 0.4%, Cc1ccc(C(CC(=O)O)Nc2nc(N3CCCCC3)nc(N3CCCCC3)n2)cc1 (stereo not given) 45.8%, COC(=O)c1ccc(CSc2nncn2C)cc1 21.6%, N=c1n(Cc2ccc(Cl)cc2)c2ccccc2n1CC(O)c1ccco1 (stereo not given) 23.2%, COc1ccc(-c2cc3nc(C)c(CCC(=O)NC(C)CCc4ccco4)c(C)n3n2)c(OC)c1 (stereo not given) 37.5%, CCN1CCC(=NNC(=O)c2ccc(C)c([N+](=O)[O-])c2)CC1 7.3%
